Compound activity: PubChem, National Center for Advancing Translational Sciences (NCATS)
A selection: hits, their analogues and other compounds. The true share with any hit is near 10%.
JMJD2A Tudor – blocks the human JMJD2A Tudor domain; O75164; AlphaScreen JMJD2A-Tudor / H3K4me3 peptide binding; Potency, µM (top dose mostly 114 µM), actives largely listed as inhibitors; 390,000 tested, 4.4% active; note: nearly all actives have a fitted effect of over 50% in size
HP1b binding inh – blocks HP1-beta chromodomain binding to methylated histone tails; P83916; AlphaScreen HP1-beta / biotin-H3K9me3 peptide binding; Potency, µM (highest dose often 114 µM), most hits filed as inhibitors; 390,000 tested, 0.56% active; AID 540317; note: nearly all actives have a fitted effect of over 70% in size
Target sequence (P83916 whole entry, looked up): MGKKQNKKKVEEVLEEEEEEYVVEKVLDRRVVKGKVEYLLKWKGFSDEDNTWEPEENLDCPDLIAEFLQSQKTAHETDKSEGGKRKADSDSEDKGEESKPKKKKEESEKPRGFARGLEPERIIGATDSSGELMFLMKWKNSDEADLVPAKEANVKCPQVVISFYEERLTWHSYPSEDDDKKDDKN
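HP1-beta protein (50 nM final) preincubated 30 min at room temperature with biotinylated H3(1-18)K9me3 peptide (50 nM) in PBS pH 7.4, 0.01% Tween-20, then compound added for 30 min. AlphaScreen streptavidin donor/nickel chelate acceptor beads (10 ug/mL final), 30 min dark, luminescence read.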
BAZ2B inh – inhibitors of human BAZ2B bromodomain. Q9UIF8. AlphaScreen BAZ2B-H3K14Ac peptide displacement. Potency, µM (top dose mostly 114 µM), most hits filed as inhibitors. 360,000 tested, 4.4% active. AID 504333; note: nearly all actives have a fitted effect of over 60% in size
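Inhibition is scored as reduced AlphaScreen emission. The BAZ2B/b-H3(5-23)K14Ac complex (50 nM each) in PBS pH 7.4, 0.01% Tween-20 meets compound (up to 110 uM) for 30 min at RT before bead addition.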
G9a inh – G9a (human) methyltransferase inhibition; Potency, µM (highest dose often 102 µM), actives largely listed as inhibitors; G9a H3K9 monomethylation, AlphaScreen, 2 h; Q96KQ7; 350,000 tested, 8.8% active; AID 504332; note: nearly all actives have a fitted effect of over 75% in size
Target sequence (Q96KQ7 913-1193 limits assumed): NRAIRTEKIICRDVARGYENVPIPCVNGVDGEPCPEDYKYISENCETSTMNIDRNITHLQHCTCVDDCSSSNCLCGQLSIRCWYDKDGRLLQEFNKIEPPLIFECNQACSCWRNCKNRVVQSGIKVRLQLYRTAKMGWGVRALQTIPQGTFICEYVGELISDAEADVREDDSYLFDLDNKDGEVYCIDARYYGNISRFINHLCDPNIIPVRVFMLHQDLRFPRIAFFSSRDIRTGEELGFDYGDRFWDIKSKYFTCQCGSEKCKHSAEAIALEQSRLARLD
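Quantitative HTS format: methyltransferase activity on a biotin-tagged H3K9 peptide is measured by AlphaScreen, using a rabbit anti-monomethyl-H3K9 antibody with streptavidin donor and anti-IgG acceptor beads. Final levels are 20 nM enzyme, 500 nM peptide, 20 uM SAM; 2 h RT.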
GLS inh – inhibitors of human glutaminase (GLS). O94925. GLS enzymatic activity, qHTS titration. Potency, µM (doses to about 45.5 µM), hits mostly inhibitors. 410,000 tested, 0.21% active. AID 624170
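hKGA; 45 mM KH2PO4 pH 8.2 + 0.02% Tween-20; cpd via pin tool; 1 mM Gln soln; GluOx/HRP/Amplex Red; RT 30 min; fluor. t0 & final.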
Hits are given with their value; n = inactive; u = inconclusive; x = no result shown; ! = a repeat was not active; [ ] = another dose, or the depositor's remark. Calls come from the whole dose curve; as a rule, active = well fitted curve in the direction sought with a large enough effect; inconclusive = small, poorly fitted or top-dose-only effect, or another doubt; inactive = no such curve, though single readings can be large; an effect the other way counts as inactive or inconclusive.

SMILES	JMJD2A Tudor	HP1b binding inh	BAZ2B inh	G9a inh	GLS inh
CN(C(=O)COc1ccccc1)c1nnc(C23CC4CC(CC(C4)C2)C3)s1	n	n	n	14µM	n
COc1ccc(CC(=O)Nc2cccc(S(=O)(=O)N3CCCCCC3)c2)cc1OC	n	n	n	n	n
Cc1ccc2scc(N3CCCC(C)C3)c(=O)c2c1 (stereo not drawn)	u	n	n	u	n
O=S(=O)(c1ccc(F)cc1)N1CCN(c2nc(-c3ccc(F)cc3)nc3cc(Cl)ccc23)CC1	n	n	x	x	x
CCN(CC)C(=O)Cn1cc(SCC(=O)NC2CCCCC2)c2ccccc21	x	x	x	x	n
Cc1ccc(-c2nnc(SCC(=O)NCC3CCCO3)nc2-c2ccc(C)cc2)cc1 (stereo not drawn)	u	n	n	u	n
Cc1cccc(N=Nc2cnc(N)s2)c1	45µM	u	u	28µM	n
Cc1nc(SCc2nc3c(O)cccc3[nH]2)c2oc3ccccc3c2n1	28µM	n	x	x	n
CN1CCC(NC(=O)c2cccc(Oc3ccccc3)c2)CC1	n	n	n	x	n
Cc1ccc(/C=C/C(=O)NCc2ccco2)o1	x	x	u	20µM	x
O=C(CN1C(=O)C(c2ccc(F)cc2)=NC12CCCCCC2)Nc1ccc(F)c(Cl)c1	n	n	n	n	n
Cn1c(=O)[nH]c(=O)c2c1nc(Br)n2Cc1ccc(Cl)cc1	x	x	x	x	n
C(=N\Nc1ccccc1)/c1ccc(N2CCOCC2)cc1	u	n	n	4µM	n
CCc1ccc(CN(Cc2ccco2)c2cnc(S(C)(=O)=O)nc2C(=O)Nc2c(C)cccc2C)cc1	u	n	u	u	n
Cc1cccc(N2CCN(C(=S)c3ccc(-c4ccccc4[N+](=O)[O-])o3)CC2)c1	8.9µM	16µM	10µM	11µM	n
CCCNS(=O)(=O)c1ccc(CCC(=O)N2CCCCC2)cc1	20µM	u	n	n[12.7 µM]	n
Cc1nn(CC(=O)Nc2ccc3c(c2)OCO3)c(C)c1Cl	n	n	n	70.8µM	n
CN[C@H](C)C(=O)NC[C@H]1O[C@@H](n2cnc3c(N)ncnc32)[C@H](O)[C@@H]1O	n	n	x	x	n
CC(C)/C(=N\NS(=O)(=O)c1ccc(Br)cc1)c1cccs1	50µM	n	n	u	n
Cc1ccccc1NC(=O)CCn1nc(-c2ccccc2)c2ccccc2c1=O	n	n	n	n	n
Cc1cccc(NC(=O)CCC(=O)OCC(=O)c2ccc(Oc3ccc([N+](=O)[O-])cc3)cc2)c1	n	n	n	8.91µM	n
CCOC(=O)c1sc(=S)n(-c2ccccc2OC)c1N	u	u	u	u	n
COC(=O)c1ccc(NC(=O)c2c(Br)cnn2C)cc1	n	n	n	7.94µM	n
CCOC(=O)C1CCCN(C(=O)c2cc(S(=O)(=O)N3CCCCC3)c[nH]2)C1 (stereo not drawn)	n	n	n	n	n
O=C(COn1nnc2ccccc21)N1CCN(Cc2ccccc2)CC1	n	n	n	n	n
SMILES	JMJD2A Tudor	HP1b binding inh	BAZ2B inh	G9a inh	GLS inh
COc1cc(NC(=O)Nn2cnnc2)cc(OC)c1OC	n	n	n	45µM	n
CCCN(CCC)c1cc(C)nc2nc(-c3ccc(Cl)cc3)nn12	n	n	n	n	n
CCCCOc1ccccc1C1NC(=O)NC(C)=C1C(=O)OCCOCC (stereo not drawn)	n	n	n	n	n
O=S(=O)(c1cccs1)N1CCN(CC(O)COc2cccc(Br)c2)CC1 (stereo not drawn)	3.2µM	u	79µM	u	n
Cc1ccc(NC(=O)c2sc3ncn(Cc4cccc(F)c4)c(=O)c3c2C)c(Br)c1	n	n	n	n	n
COC(=O)/C=C/C(=O)Nc1cccnc1	n	n	n	50.1µM	n
O=C(Nc1cccnc1)C1(F)C(F)(F)C(F)(F)C(F)(F)C(F)(F)C1(F)F	79.4µM	n	n	50.1µM	n
COc1ccc(OC)c(NC(=O)C2CCN(S(=O)(=O)c3ccc4c(c3)CCCC(=O)N4)CC2)c1	n	n	n	n	n
C=CCn1c(C)cc(C(=O)COc2ncnc3sccc23)c1C	n	n	n	u	n
CCCCNC(=O)N1CCN(c2ccccc2OC)CC1	n	n	n	n	n
COc1ccc(OC)c(CCNC(=O)CCc2cn(C)c3ccccc23)c1	u	n	u	71µM	n
CCc1nc2ccc(C(=O)N3CCN(c4cccc(C)c4C)CC3)cc2nc1CC	n	n	n	n	6.31µM!
COc1ccccc1NS(=O)(=O)c1ccc(Cl)c(NC(=O)C(C)N2C(=O)c3ccccc3C2=O)c1 (stereo not drawn)	n	n	n	50.1µM	n
COc1ccc(Nc2nc3ccc(Cl)cc3n3nnnc23)cc1OC	n	n	n	n	n
COC(=O)c1cc(C(=O)OC)n(Cc2ccc(C)cc2)c1C	n	n	u	50µM	u
COc1cccc(-n2c(COc3ccccc3C)nnc2SCC(=O)O)c1	n	n	n	45µM	n
CCOC(=O)N1CCN(S(=O)(=O)c2ccc(C(=O)N(CCCN(C)C)c3nc4cc(OC)ccc4s3)cc2)CC1	n	n	n	56.2µM	n
COc1ccccc1/C=C/C=N\N1CCN(Cc2ccccc2Cl)CC1	20µM	u	39.8µM	14.1µM	n
O=c1c(C(c2ccc(O)cc2)c2c(O)nc3n(c2=O)CCS3)c(O)nc2n1CCS2	45µM	n	u	u	n
O=C(NCSc1ccnc(SCNC(=O)c2ccccc2)n1)c1ccccc1	n	n	n	4µM	n
Oc1c(-c2cc(-c3ccco3)[nH]n2)ccc2ccccc12	u	n	u	u	n
CCCC1C2CN(C(C)C)CC=C2C(C#N)=C(N)C1(C#N)C#N (stereo not drawn)	u	n	n	39.8µM	u
N#Cc1c[nH]n2c(NC3CCCC3)c(-c3ccc(Cl)cc3)nc12	n	n	n	u	u
O=C(O)c1ccccc1C(=O)Nc1ccc(S(=O)(=O)Nc2nccs2)cc1	n	n	50.1µM	n	n
CSC1=NC=C(C#N)C2=NC(c3ccc(Cl)cc3)NN12 (stereo not drawn)	x	x	x	x	13µM
